Records with an inconclusive call do not appear. A call without a number means that no potency is given here. A number with no mark means an inactive call. The source made the active and inactive calls. Calls follow the shape of the dose curve; as a rule, active = well fitted curve in the direction sought with a large enough effect; inconclusive = small, poorly fitted or top-dose-only effect, or another doubt; inactive = no such curve, though single readings can be large; an effect the other way counts as inactive or inconclusive.
Tests used:
[1] = Quantitative High-Throughput drug screen in 47 multiple myeloma cell lines against the NCATS MIPE library collection: KMS26_JCRB cell viability assay (AID 1918975); also: nearly all actives have a fitted effect of over 45% in size; also: potency is read from the fitted curve at half-maximal effect
In short: (§1)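 qHTS of the MIPE 4.0 collection: 500 myeloma cells/well, 48 h drug exposure at 37C in 5% CO2, then CellTiter-Glo for 5 min at room temperature before luminescence reading.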

[2] = Quantitative High-Throughput drug screen in 47 multiple myeloma cell lines against the NCATS MIPE library collection: NCIH929_DSMZ cell viability assay (AID 1918978); also: nearly all actives have a fitted effect of over 35% in size; also: potency is read from the fitted curve at half-maximal effect
In short: (§2)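 qHTS format: cells plated (500/well), pin-dosed with MIPE 4.0 compounds, kept 48 h at 37 °C. Readout was CellTiter-Glo luminescence, median RLU.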

[3] = Quantitative High-Throughput drug screen in 47 multiple myeloma cell lines against the NCATS MIPE library collection: OCIMY1_PLB cell viability assay (AID 1918979); also: nearly all actives have a fitted effect of over 35% in size; also: potency is read from the fitted curve at half-maximal effect
In short: as §2

[4] = Quantitative High-Throughput drug screen in 47 multiple myeloma cell lines against the NCATS MIPE library collection: MM1S_ATCC cell viability assay (AID 1918980); also: nearly all actives have a fitted effect of over 45% in size; also: potency is read from the fitted curve at half-maximal effect
In short: as §2

[5] = Quantitative High-Throughput drug screen in 47 multiple myeloma cell lines against the NCATS MIPE library collection: LP1_DSMZ cell viability assay (AID 1918982); also: nearly all actives have a fitted effect of over 35% in size
In short: as §2

[6] = Quantitative High-Throughput drug screen in 47 multiple myeloma cell lines against the NCATS MIPE library collection: OCIMY5_PLB cell viability assay (AID 1918988); also: nearly all actives have a fitted effect of over 65% in size; also: potency is read from the fitted curve at half-maximal effect
In short: as §2

[7] = Quantitative High-Throughput drug screen in 47 multiple myeloma cell lines against the NCATS MIPE library collection: OPM1_PLB cell viability assay (AID 1918989); also: nearly all actives have a fitted effect of over 40% in size; also: potency is read from the fitted curve at half-maximal effect
In short: as §2

[8] = Quantitative High-Throughput drug screen in 47 multiple myeloma cell lines against the NCATS MIPE library collection: XG6_PLB cell viability assay (AID 1919865); also: nearly all actives have a fitted effect of over 40% in size; also: potency is read from the fitted curve at half-maximal effect
In short: as §2

[9] = Quantitative High-Throughput drug screen in 47 multiple myeloma cell lines against the NCATS MIPE library collection: XG1_PLB cell viability assay (AID 1919866); also: nearly all actives have a fitted effect of over 35% in size; also: potency is read from the fitted curve at half-maximal effect
In short: as §2

[10] = Quantitative High-Throughput drug screen in 47 multiple myeloma cell lines against the NCATS MIPE library collection: MOLP8_DSMZ cell viability assay (AID 1918977); also: nearly all actives have a fitted effect of over 45% in size; also: potency is read from the fitted curve at half-maximal effect
In short: as §2

[11] = Quantitative High-Throughput drug screen in 47 multiple myeloma cell lines against the NCATS MIPE library collection: MM1R_ATCC cell viability assay (AID 1918981); also: nearly all actives have a fitted effect of over 35% in size; also: potency is read from the fitted curve at half-maximal effect
In short: as §2

[12] = Quantitative High-Throughput drug screen in 47 multiple myeloma cell lines against the NCATS MIPE library collection: KMS28PE_JCRB cell viability assay (AID 1918983); also: nearly all actives have a fitted effect of over 35% in size; also: potency is read from the fitted curve at half-maximal effect
In short: as §2

[13] = Quantitative High-Throughput drug screen in 47 multiple myeloma cell lines against the NCATS MIPE library collection: SKMM1_PLB cell viability assay (AID 1919863); conditions: SKMM1 myeloma viability, CellTiter-Glo ATP, 48 h; viability: stronger effect = lower value; also: nearly all actives have a fitted effect of over 35% in size; also: potency is read from the fitted curve at half-maximal effect
In short: as §2

[14] = Quantitative High-Throughput drug screen in 47 multiple myeloma cell lines against the NCATS MIPE library collection: U266_ATCC cell viability assay (AID 1919864); also: nearly all actives have a fitted effect of over 35% in size; also: potency is read from the fitted curve at half-maximal effect
In short: as §2

[15] = Quantitative High-Throughput drug screen in 47 multiple myeloma cell lines against the NCATS MIPE library collection: KMS20_JCRB cell viability assay (AID 1918973); also: nearly all actives have a fitted effect of over 45% in size; also: potency is read from the fitted curve at half-maximal effect
In short: as §1

[16] = Quantitative High-Throughput drug screen in 47 multiple myeloma cell lines against the NCATS MIPE library collection: KMS34_JCRB cell viability assay (AID 1918985); also: nearly all actives have a fitted effect of over 40% in size; also: potency is read from the fitted curve at half-maximal effect
In short: as §2

[17] = Quantitative High-Throughput drug screen in 47 multiple myeloma cell lines against the NCATS MIPE library collection: OCIMY7_PLB cell viability assay (AID 1918987); also: potency is read from the fitted curve at half-maximal effect; nearly all actives have a fitted effect of over 65% in size
In short: as §2

[18] = Quantitative High-Throughput drug screen in 47 multiple myeloma cell lines against the NCATS MIPE library collection: KMS21BM_JCRB cell viability assay (AID 1918974); conditions: ATP luminescence, 48 h; viability: at 45.8 µM (top of the series) unless noted; also: potency is read from the fitted curve at half-maximal effect
In short: as §1

[19] = Quantitative High-Throughput drug screen in 47 multiple myeloma cell lines against the NCATS MIPE library collection: L363_DSMZ cell viability assay (AID 1918984); also: nearly all actives have a fitted effect of over 40% in size
In short: as §2

For `Nc1nnc(-c2cccc(Cl)c2Cl)c(N)n1`, the Potency [1] was “inactive”, the Potency [2] was 23.5 µM (active) and the Potency [3] was “inactive”. For the same compound, the Potency [4] was 11.8 µM (active), the Potency [5] was “inactive” and the Potency [6] was “inactive”. For the same compound, the Potency [7] was 23.5 µM (active), the Potency [8] was 9.35 µM (active) and the Potency [9] was 16.6 µM (active).
In the case of `Clc1ccc(C(c2ccccc2Cl)C(Cl)Cl)cc1` (configuration not stated), the Potency [1] is reported as 18.7 µM (active), the Potency [10] is reported as 26.4 µM (active) and the Potency [3] is reported as 26.4 µM (active). For the same compound, the Potency [11] was 14.8 µM (active), the Potency [12] was 23.5 µM (active) and the Potency [7] was 20.9 µM (active). The Potency [13] was 20.9 µM (active) and the Potency [14] was 20.9 µM (active).
For `CN(C)CCOC(c1ccccc1)c1ccccc1`, the Potency [15] was 18.7 µM (active), the Potency [1] was “inactive” and the Potency [4] was 10.5 µM (active). For the same compound, the Potency [11] was “inactive”, the Potency [5] was “inactive” and the Potency [12] was “inactive”. For the same compound, the Potency [16] was “inactive”, the Potency [17] was 18.7 µM (active) and the viability [13] was 119%. The Potency [9] was 7.43 µM (active).
In the case of `CN(C)C(=O)C(CCN1CCC(O)(c2ccc(Cl)cc2)CC1)(c1ccccc1)c1ccccc1`, the Potency [15] is reported as 14.8 µM (active), the Potency [1] is reported as 16.6 µM (active) and the Potency [2] is reported as 23.5 µM (active). The Potency [4] was 20.9 µM (active), the Potency [12] was 14.8 µM (active) and the Potency [6] was 16.6 µM (active). The Potency [7] was 23.5 µM (active), the Potency [13] was 23.5 µM (active) and the Potency [14] was 18.7 µM (active). For the same compound, the Potency [8] was 20.9 µM (active) and the Potency [9] was 18.7 µM (active).
With `N[C@@H](Cc1c[nH]c2ccc(O)cc12)C(=O)O` the Potency [1] was “inactive”, the Potency [2] was “inactive” and the Potency [3] was “inactive”. The Potency [11] was “inactive”, the Potency [16] was “inactive” and the Potency [6] was “inactive”. For the same compound, the Potency [7] was “inactive”, the viability [13] was 109% and the Potency [9] was “inactive”.
With `CC(C)NCC(O)COc1ccc(CCOCC2CC2)cc1` (configuration not stated) the Potency [1] was “inactive”, the Potency [2] was “inactive” and the Potency [3] was “inactive”. For the same compound, the Potency [4] was 16.6 µM (active), the Potency [12] was “inactive” and the Potency [16] was 5.9 µM (active). The Potency [6] was “inactive”, the Potency [7] was “inactive” and the Potency [9] was “inactive”.
With `Nc1ccn([C@H]2CC[C@@H](CO)O2)c(=O)n1` the Potency [1] was “inactive”, the Potency [10] was “inactive” and the Potency [12] was “inactive”. For the same compound, the viability [13] was 109%, the Potency [14] was “inactive” and the Potency [8] was 10.5 µM (active).
For `O=C(CCCN1CCC(O)(c2ccc(Cl)cc2)CC1)c1ccc(F)cc1`, the Potency [15] was 13.2 µM (active), the Potency [10] was “inactive” and the Potency [3] was “inactive”. For the same compound, the Potency [4] was 9.35 µM (active), the Potency [12] was 16.6 µM (active) and the Potency [6] was 18.7 µM (active). It also gave a viability [13] of 92.3%.
In the case of `CN1CCC(=C2c3ccccc3C=Cc3ccccc32)CC1`, the Potency [15] is reported as 9.35 µM (active), the Potency [2] is reported as 5.9 µM (active) and the Potency [4] is reported as 14.8 µM (active). The Potency [17] was 5.9 µM (active), the Potency [6] was 18.7 µM (active) and the Potency [7] was 18.7 µM (active). The Potency [14] was 16.6 µM (active), the Potency [8] was 8.33 µM (active) and the Potency [9] was 13.2 µM (active).
In the case of `Cc1cn([C@H]2C=C[C@@H](CO)O2)c(=O)[nH]c1=O`, the viability [18] is reported as 91.7% [at 92.2 µM] (active), the Potency [1] is reported as “inactive” and the Potency [10] is reported as “inactive”. For the same compound, the Potency [2] was “inactive”, the Potency [3] was “inactive” and the Potency [5] was “inactive”. The Potency [12] was “inactive”, the Potency [16] was “inactive” and the Potency [7] was “inactive”. For the same compound, the viability [13] was 87.6%, the Potency [14] was “inactive” and the Potency [8] was 3.82 µM (active). For the same compound, the Potency [9] was “inactive”.
In the case of `COc1cc2c(c(OC)c1OC)-c1ccc(OC)c(=O)cc1[C@@H](NC(C)=O)CC2`, the Potency [18] is reported as “inactive”, the Potency [2] is reported as “inactive” and the Potency [19] is reported as “inactive”. For the same compound, the Potency [7] was “inactive”, the Potency [8] was “inactive” and the Potency [9] was “inactive”.
With `COc1ccccc1OCC(O)CN1CCN(CC(=O)Nc2c(C)cccc2C)CC1` (configuration not stated) the Potency [15] was “inactive”, the Potency [1] was “inactive” and the Potency [11] was “inactive”. For the same compound, the Potency [5] was “inactive”, the Potency [7] was “inactive” and the viability [13] was 110%. For the same compound, the Potency [14] was “inactive”, the Potency [8] was “inactive” and the Potency [9] was “inactive”.
In the case of `CCCCc1oc2ccccc2c1C(=O)c1cc(I)c(OCCN(CC)CC)c(I)c1`, the Potency [1] is reported as 20.9 µM (active), the Potency [10] is reported as 23.5 µM (active) and the Potency [2] is reported as 23.5 µM (active). The Potency [3] was 26.4 µM (active), the Potency [4] was 2.35 µM (active) and the Potency [16] was 11.8 µM (active). For the same compound, the Potency [6] was 16.6 µM (active), the Potency [7] was 18.7 µM (active) and the Potency [13] was 20.9 µM (active). The Potency [14] was 3.72 µM (active), the Potency [8] was 13.2 µM (active) and the Potency [9] was 10.5 µM (active).
With `CCC1(c2ccccc2)C(=O)NCNC1=O` the Potency [1] was “inactive”, the Potency [10] was “inactive” and the Potency [2] was 1.32 µM (active). The Potency [3] was “inactive”, the Potency [4] was 1.05 µM (active) and the Potency [5] was “inactive”. For the same compound, the Potency [16] was “inactive”, the Potency [7] was 8.33 µM (active) and the Potency [14] was 2.96 µM (active). For the same compound, the Potency [8] was 2.09 µM (active) and the Potency [9] was 2.96 µM (active).
For `COc1cc2nc(N(C)CCCNC(=O)C3CCCO3)nc(N)c2cc1OC` (configuration not stated), the Potency [15] was “inactive”, the Potency [2] was “inactive” and the Potency [4] was “inactive”. For the same compound, the Potency [14] was “inactive”, the Potency [8] was “inactive” and the Potency [9] was “inactive”.
In the case of `NC(=O)OCC(COC(N)=O)c1ccccc1`, the Potency [15] is reported as “inactive”, the Potency [2] is reported as “inactive” and the Potency [3] is reported as “inactive”. The Potency [4] was 5.9 µM (active), the Potency [11] was “inactive” and the Potency [12] was “inactive”. The Potency [19] was “inactive”, the Potency [16] was “inactive” and the Potency [14] was 10.5 µM (active). For the same compound, the Potency [8] was “inactive” and the Potency [9] was “inactive”.
For `CN1C(C(=O)Nc2ccccn2)=C(O)c2ccccc2S1(=O)=O`, the Potency [1] was “inactive”, the Potency [10] was “inactive” and the Potency [2] was “inactive”. For the same compound, the Potency [3] was “inactive”, the Potency [12] was “inactive” and the Potency [16] was “inactive”. The Potency [6] was “inactive”, the viability [13] was 103% and the Potency [14] was “inactive”. For the same compound, the Potency [8] was “inactive” and the Potency [9] was “inactive”.
In the case of `CC12CC3CC(C)(C1)CC(N)(C3)C2`, the Potency [15] is reported as 20.9 µM (active), the Potency [3] is reported as “inactive” and the Potency [4] is reported as 18.7 µM (active). The Potency [12] was “inactive”, the Potency [17] was 23.5 µM (active) and the viability [13] was 125%. For the same compound, the Potency [8] was 20.9 µM (active) and the Potency [9] was 23.5 µM (active).
With `CC1COc2c(N3CCN(C)CC3)c(F)cc3c(=O)c(C(=O)O)cn1c23` (configuration not stated) the Potency [18] was 5.26 µM (active), the Potency [1] was “inactive” and the Potency [10] was “inactive”. For the same compound, the Potency [2] was “inactive”, the Potency [3] was “inactive” and the Potency [11] was “inactive”. For the same compound, the Potency [12] was “inactive”, the Potency [16] was “inactive” and the Potency [7] was “inactive”. For the same compound, the viability [13] was 135%, the Potency [14] was “inactive” and the Potency [9] was “inactive”.

Source: PubChem BioAssay (NCATS)
